Shown are actives, neighbours in structure and some others; about 3.5% of the full set was active somewhere.
Pf apPOL inh: Pf-apPOL inhibitors, biochemical, fluorescence; AID 1794808, 2022; Plasmodium falciparum apicoplast DNA polymerase (apPOL); 210,000 tested, 0.25% active; Recombinant Pf-apPOL, molecular beacon fluorescence, 1.5 h; inhibition, % at 10 µM
mHTT CaM bind: mutant huntingtin-calmodulin interaction inhibitors – biochemical, AlphaScreen, primary screen. P42858. AlphaScreen His-mHTT/GST-CaM binding, luminescence. inhibition, % at 15 µM. 190,000 tested, 3.6% active. AID 1671202, 2021;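 further: 0% = both proteins with DMSO and 100% = one protein alone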
Numbers without * were called inactive; i = inactive; nt = no result shown. No stated cut-off is given here; in the data, active means inhibition above about 50%; inactive means the rest.

SMILES	Pf apPOL inh	mHTT CaM bind
Cc1ccc(S(=O)(=O)Nc2cccc(C(=O)Nc3nnc(-c4cccs4)o3)c2)cc1	-237	82*
CCOc1ccc(C(=O)N2CCN=C2N2CCN(c3cccc(Cl)c3)CC2)cc1	0	100*
CCCN1CCn2cc(C(=O)N3CCN(c4ccc(Cl)cc4)CC3)nc2C1	-5	17
Cc1[nH]nc2c1C(c1ccc3c(c1)OCO3)C(C#N)=C(N)O2 (centres undefined)	-2	-4
O=C1C(=Cc2ccco2)N=C(c2ccccc2)N1N=Cc1ccc(F)cc1	-1	nt
COc1ccccc1C1N(c2ccc(Cl)cc2)C(=O)C2CCCN21 (centres undefined)	-2	50*
Cc1ccc2nc(-c3cc(N=Cc4cccc([N+](=O)[O-])c4O)ccc3O)[nH]c2c1	0	59*
COc1ccc(N2C(=O)c3ccc(Oc4ccc(N)cc4)cc3C2=O)cc1OC	2	5
Cc1ccc(N2CC(C(=O)Nc3nc4ccccc4s3)CC2=O)cc1Cl (centres undefined)	-1	55*
COc1ccc(C2=NOC(C(=O)N3CCc4ccccc4C3)C2)cc1OC (centres undefined)	-4	0
CC(=O)Nc1ccc(N=Cc2cc(C)cc(I)c2O)cc1	-7	65*
Cc1ccc(C2=NNC(C)(C3(C)NN=C(c4ccc(C)cc4)S3)S2)cc1 (centres undefined)	nt	41
O=C(c1ccc([N+](=O)[O-])cc1)c1ccc2c(c1)C(=O)N(c1ccc(O)c(C(=O)O)c1)C2=O	2	2
Cc1cc(N2C=NS(=O)(=O)c3cccnc32)ccc1F	-4	-9
CC1CCCCN1c1nc(-c2ccccc2O)nc2ccccc12 (centres undefined)	3	-8
O=C(O)C=CC(=O)NNC(=O)c1ccccc1[N+](=O)[O-]	0	nt
O=[N+]([O-])c1ccc(S(=O)(=O)N2CC3C4C=CC(C4)C3C2)cc1 (centres undefined)	8	4
COc1ccccc1N1C(=N)S/C(=C\c2ccc(Br)c([N+](=O)[O-])c2)C1=O	-8	57*
Cc1nc2cc(N3CC(C(=O)Nc4cc(F)cc(F)c4)CC3=O)ccc2o1 (centres undefined)	-2	5
Cc1nc(NC(=O)c2ccc(-n3ccnc3)nn2)sc1C	7	90*
CCCC(=O)N(CCN1CCOCC1)c1nc2ccc(Br)cc2s1	-9	26
COCCn1c(C2CCN(Cc3cccs3)C2)nc2cccnc21 (centres undefined)	-5	12
COc1ccccc1N1CCN(C(=O)c2ccc(CSc3ccccc3)cc2)CC1	-5	68*
CCc1ccccc1NC(=O)c1ccc2[nH]c3c(c2c1)CN(C(C)=O)CC3	-1	22
CC1=Nc2ccccc2C1=Cc1c(O)n(-c2cccc(Br)c2)c(=O)[nH]c1=O	-2	96*
SMILES	Pf apPOL inh	mHTT CaM bind
COc1ccc(/C=C2\SC(=O)N(CCN)C2=O)cc1OC	-1	4
Cc1cc(C)c(S(=O)(=O)N2CCCC2=O)c(C)c1	-12	-11
O=[N+]([O-])c1ccc(COc2ccc(-c3[nH]ncc3-c3nc4ccccc4s3)c(O)c2)cc1	-7	100*
O=C(Oc1cccc2cccnc12)c1c(F)cccc1F	3	nt
CCOc1ccccc1NC(=O)c1cncc(NS(=O)(=O)c2ccc(OC)cc2)c1	-3	-4
CC(=O)N1c2ccccc2NC2=C(C(=O)CC(c3ccc(Cl)c(Cl)c3)C2)C1c1cccnc1 (centres undefined)	-7	83*
COc1ccc(/C=C/C(=O)Nc2nc3n(n2)C(c2ccccc2)C=C(c2ccccc2)N3)cc1 (centres undefined)	-3	72*
CCN(CC)c1ccc(N=Nc2c(O)ccc3ccccc23)cc1	-12	nt
COc1ccc(Br)cc1C1NC(C(=O)O)CS1 (centres undefined)	-8	16
O=C(C=Cc1ccc2ccccc2n1)c1cccc(O)c1	-16	7
Cc1nc(SCc2ccc([N+](=O)[O-])cc2)c(C#N)c(C)c1Cl	0	-1
CCN(CC)CCC(c1ccc(N(C)C)cc1)c1c(OC)cc(OC)c2c(C)cc(=O)oc12 (centres undefined)	-1	94*
O=[N+]([O-])c1ccccc1CN1CCN(C/C=C/c2ccccc2)CC1	-2	29
Cc1ccc(CS(=O)(=O)CCC(=O)NCc2cccnc2)cc1	-21	-6
CC(C)CC1=NN2C(=N)/C(=C/c3ccc(N(C)C)cc3)C(=O)N=C2S1	-3	5
COc1cc(/C=C2\NC(=O)NC2=O)cc(Cl)c1OCc1cccc(C(=O)O)c1	-4	6
CCCCOC(=O)Nc1cc([N+](=O)[O-])ccc1C	-1	-3
NC(=S)NNC(=S)Nc1ccc(F)cc1	nt	-3
COc1cccc2cc(C(=O)Nc3cccc(C(C)=O)c3)c(=O)oc12	1	-4
CC1CCCCN1CC(O)COCC12CC3CC(CC(C3)C1)C2 (centres undefined)	-5	0
CCN(CC)CC(O)COCC12CC3CC(CC(C3)C1)C2 (centres undefined)	-1	-2

Assay outcomes deposited in PubChem BioAssay by University of Kansas High Throughput Screening Laboratory.
